# Laboratory results: PubChem BioAssay AID1259376 (The Scripps Research Institute Molecular Screening Center, 2018)
# The whole screen tested about 4,700 compounds, of which about 360 (7.7%) were called active. The list is a sample of the results. Values without a mark were called inactive.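 The calls were made as follows: active = inhibition above a cutoff derived from the DMSO control wells (cut at about 30% in these data); inactive = the rest.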
# Experiment: AlphaScreen optical interference compounds, counter-screen for MITF inhibitor project, biochemical, triplicate (AID 1259376)
# Details: LysRS AlphaScreen counterscreen, signal interference, at 2.6 µM, hits give high values
row,Compound,inhibition
1,COc1cc(CN2CCN(Cc3cccnc3)CC2)cc(OC)c1OC,18.8%
2,CCOc1cccc(C2C(C(=O)OCCOc3ccccc3)=C(C)NC3=C2C(=O)CCC3)c1 (configuration not stated),14.4%
3,Cc1nnc(N2CCC(Cc3ccccc3)CC2)c2ccccc12,6.39%
4,COc1ccc2c(c1)CC(c1nc(Nc3ccc4cnccc4c3)c3ccccc3n1)CO2 (configuration not stated),8.8%
5,O=S(=O)(c1ccc(Br)cc1Cl)N1CCN(CCc2ccncc2)CC1,16.2%
6,c1cncc(CCNc2ccc3ncc(-c4cc5ccccc5o4)n3n2)c1,6.63%
7,COc1ccc(OC)c(CN2CCN(Cc3ccccc3OC)CC2)c1,18.2%
8,COc1cccc(CN2CCN(CCCc3ccccc3)CC2CCO)c1 (configuration not stated),-5.46%
9,COc1ccc(C(CNCc2cc(=O)oc3cc4c(cc23)CCC4)N2CCOCC2)cc1 (configuration not stated),13%
10,c1cc2c(cc1CNc1nc(Nc3ccc(N4CCOCC4)cc3)c3ncn(C4CCCCC4)c3n1)OCO2,-14.4%
11,Cc1ccc(NC(=O)COC(=O)CCC(=O)Nc2sc3c(c2C(N)=O)CCC3)cc1F,6.94%
12,COc1ccc(C(=O)COC(=O)CNS(=O)(=O)/C=C/c2ccc(C)cc2)cc1OC,5.32%
13,CN(CCc1ccccn1)Cc1cccnc1,22.1%
14,NS(=O)(=O)c1cccc(NC(=O)COc2ncnc3sc(-c4ccccc4)cc23)c1,20.8%
15,CC1CCN(S(=O)(=O)c2ccc(Cl)c(C(=O)Nc3ccccc3[N+](=O)[O-])c2)CC1,14.3%
16,Cc1ccc(OCCCCNCCN2CCOCC2)c(Br)c1,13.8%
17,CCN1CCN(CCCOc2ccc(C(C)=O)cc2OC)CC1,19.6%
18,Fc1cccc(Cl)c1Cn1nnc(-c2ccncc2)n1,12.8%
19,COc1cc(CN2CCN(Cc3ccc(C)cc3)CC2)c([N+](=O)[O-])cc1OC,13.5%
20,COc1cc2nc(-c3cccc(C(C)=O)c3)nc(N)c2cc1OC,13.2%
21,COc1cc(N2CCOCC2)ccc1Nc1cc(Nc2ccccc2-n2cccn2)c(C(F)(F)F)cn1,8.51%
22,Fc1ccc(CN2CCN(C3CCCC3)CC2)cc1,5.37%
23,COc1ccc(CN2CCN(Cc3cccc(Br)c3)CC2)c(OC)c1,22.2%
24,Cc1cccc(OCCN2CCNCC2)c1C,-1.28%
25,Clc1cccc(CN2CCN(C3CCCC3)CC2)c1,9.81%
26,CCC(C)NCCOCCOc1cc(C)cc(C)c1C (configuration not stated),-2.01%

row,Compound,inhibition
1,Cc1cc(NC(=O)CSc2ccc(-c3ccccn3)nn2)no1,93.4% (active)
2,O=[N+]([O-])c1ccccc1CN1CCN(Cc2cccnc2)CC1,12.2%
3,Cc1cc(NC(=O)/C=C/C(=O)N(CC(=O)NC2CCCC2)c2ccc(F)cc2)no1,10.1%
4,COc1cccc(CN2CCN(C(=O)c3ccccc3F)CC2)c1,-7%
5,Cc1cc(C(C)(C)C)ccc1OCCN1CCNCC1,-9.28%
6,CCc1cccc(OCCOCCn2ccnc2)c1,-2.1%
7,Clc1ccc(CN2CCN(CC3CC=CCC3)CC2)cc1 (configuration not stated),1.68%
8,Cc1ccccc1NC(=O)NCCOc1cc(N2CCCC2)ncn1,13.1%
9,CC1CCCC(N2CCN(Cc3ccccc3Cl)CC2)C1 (configuration not stated),-7.94%
10,CCN(CCN(C)C)Cc1c(Cl)cccc1Cl,-9.64%
11,Cn1c(-c2ccc(F)cc2)cnc1NCc1cccnc1,-4.79%
12,CN(C)CC(C)(C)CNCc1nnc(-c2ccccc2)o1,-0.68%
13,COc1ccc(C2C(C(C)=O)=C(C)N=C3SCC(=O)N32)c(OC)c1 (configuration not stated),-6.53%
14,NC(=O)COC(=O)/C=C/c1ccc(I)o1,16.2%
15,CCN1CCN(CC(=O)N/N=C/c2cccc(Cl)c2)CC1,3.65%
16,COc1ccc(CN2CCN(Cc3ccccc3C)CC2)c(OC)c1OC,-1.44%
17,c1cc2c(cc1CN1CCN(C3CCCC3)CC1)OCO2,2.1%
18,Cc1cc(OCCN2CCN(C)CC2)ccc1C(C)C,4.96%
19,O=[N+]([O-])c1ccccc1S(=O)(=O)N1CCN(C2Cc3ccccc3C2)CC1,15%
20,CN(CCc1ccccn1)CC(=O)N1CCc2ccccc21,-7.9%
21,O=C(CCC(=O)OCc1ccc(Cl)cc1)Nc1ccc([N+](=O)[O-])cc1,14.7%
22,Cc1ccc(NC(=O)CNCCCSc2ccccc2)cc1C,20.6%
23,COc1cc(CN(CCN(C)C)Cc2ccccc2)cc(OC)c1,2.44%
24,COCc1nc2ccccc2n1CCc1noc(-c2ccco2)n1,-8.54%
25,CCc1ccc(NC(=O)CS(=O)CC(=O)NCCCc2ccccc2)cc1 (configuration not stated),-4.98%
26,CCCS(=O)(=O)N1CCN(Cc2ccccc2Br)CC1,13.6%

row,Compound,inhibition
1,O=C(c1ccccc1)N1CCN(C2CCCC2)CC1,-2.61%
2,CCCS(=O)(=O)N1CCN(C(C)C)CC1,9.53%
3,CC(C)(C)NCCOCCOc1ccc(Cl)c(Cl)c1,9.65%
4,COC(=O)c1cccc(NS(=O)(=O)c2ccc3ccccc3c2)c1C,21.9%
5,N#Cc1ccc(OCC(=O)Nc2nc(-c3ccccn3)cs2)cc1,100% (active)
6,O=C(Nc1ccc(-c2ccncc2)c(C(F)(F)F)c1)C1COc2ccccc2O1 (configuration not stated),5.92%
7,CCN1CCN(CC(O)COc2cccc(C(=O)OC)c2)CC1 (configuration not stated),-1.14%
8,Cc1ccc(C(C)C)c(OCCN2CCNCC2)c1,-3.79%
9,CCCCC(=O)NCc1ccc(F)cc1,10.9%
10,O=C(CN1CCN(CC(=O)c2ccco2)CC1)Nc1ccc(Cl)c(Cl)c1,10.6%
11,CC(=O)N1CCN(C(=O)c2ccc(N3CC4CC(C3)c3cccc(=O)n3C4)c(NC(=O)c3cccnc3)c2)CC1 (configuration not stated),-7.87%
12,CCCS(=O)(=O)N1CCN(Cc2ccc(OC)c(OCc3ccccc3)c2)CC1,9.8%
13,c1ccc(-n2cc(CN3CCOCC3)c(-c3ccc4c(c3)OCCO4)n2)cc1,10%
14,Cc1ccc(C)n1C(Cc1ccccc1)C(=O)O (configuration not stated),-2%
15,COc1cc(CN2CCN(Cc3cc(OC)c(OC)cc3OC)CC2)cc(OC)c1,-0.77%
16,N#Cc1ccc(/C=N/NC(=O)c2cc([N+](=O)[O-])cc([N+](=O)[O-])c2)cc1,-2.55%
17,Cc1cc(NC(=O)CNCCCN(C)C)no1,1.07%
18,CCc1ccc(OCCCCn2ccnc2)cc1,0.71%
19,O=C(c1cccs1)N1CCC(N2CCN(Cc3ccccc3)CC2)CC1,-5.37%
20,O=C(C1CCN(Cc2nc3ccccc3[nH]2)CC1)N1CCN(c2ccccn2)CC1,13.8%
21,CCN(CC(=O)NCc1ccc(Cl)cc1)Cn1nnc2ccccc21,-7.45%
22,N#Cc1nc(COc2cccc(Cl)c2)oc1NCCCn1ccnc1,65.7% (active)
23,COC(=O)C(C)CN1CCN(Cc2ccc3c(c2)OCO3)CC1 (configuration not stated),13.8%
24,CCN1CCN(CCOCCOc2ccccc2OCc2ccccc2)CC1,9.59%
25,COc1cccc(/C=C(\C#N)c2nc3ccccc3[nH]2)c1OCc1ccc(Cl)cc1Cl,0.18%
26,O=C(O)C1C2C=CC(O2)C1C(=O)Nc1nccs1 (configuration not stated),13.2%

row,Compound,inhibition
1,C/C(N)=C(/C#N)C(=O)COC(=O)c1c2c(nc3ccccc13)/C(=C/c1ccco1)CC2,-24.2%
2,CCCn1c(C)cc(-c2csc(NC(=O)Cc3ccsc3)n2)c1C,12%
3,CCCCCOc1ccc(OC(=O)c2ccc(-c3ccc(CCC)cn3)cc2)cc1,9.51%
4,CN1CCC(N2CCN(c3ccccc3Cl)CC2)CC1,14.1%
5,CCN(CC)CC(=O)Nc1c2c(nc3ccccc13)N(c1cccc(C)c1)CC2,1.32%
6,COc1ccc(C(=O)NCCN2CCN(c3nc4c(C)c(C)ccc4s3)CC2)cc1,-2.39%
7,CN1CCN(CCOCCOc2ccccc2Cl)CC1,11.5%
8,Cn1c(=NC(=O)COc2ccccc2)sc2cc(S(C)(=O)=O)ccc21,12.4%
9,CC(C)c1ccc(C2/C(=C(/O)c3ccccc3)C(=O)C(=O)N2CCN(C)C)cc1 (configuration not stated),15.2%
10,CC(NCCCN1CCOCC1)C(=O)Nc1ccccc1 (configuration not stated),12.1%
11,C=CCc1cc(C)ccc1OCCCn1ccnc1,7.18%
12,Cn1c(=O)oc2cc(S(=O)(=O)N3CCC(C(=O)NC(C)(C)C)CC3)ccc21,0.26%
13,COc1cc(OC)c(OC)cc1CN1CCN(Cc2ccc(F)cc2)CC1,-4.28%
14,COc1ccc(CN2CCN(Cc3cc(OC)c(OC)c(OC)c3)CC2)cc1,14.7%
15,O=C(Nc1ccc2c(c1)OCO2)C(c1ccccc1)N(Cc1ccccc1)Cc1ccccc1 (configuration not stated),-2.62%
16,O=C1c2ccccc2C(O)N1Cc1ccccc1Cl (configuration not stated),0.5%
17,CCN1CCN(CCOc2ccc(-c3ccccc3)cc2)CC1,9.15%
18,CSc1nnc(SCc2nc3sc(C(=O)O)c(C)c3c(=O)[nH]2)s1,11.5%
19,CCOc1ccc(OCCCCNCCO)cc1,15.9%
20,COc1cc(CN2CCN(Cc3ccc(OC)c(OC)c3)CC2)cc(OC)c1,1.7%
21,O=C(CNCc1cccnc1)Nc1ccc(C(=O)N2CCCCC2)cc1,8.3%
22,O=c1c2ccccc2ncn1CCCCOc1ccccc1F,7.91%
23,CC(C)(C)NCC(=O)Nc1c2c(nc3ccccc13)N(Cc1ccccc1)CC2,15.5%
24,CC(=O)c1ccc(NC(=O)C(C)NCc2ccc(C)cc2)cc1 (configuration not stated),15.9%
